The record followed here is PubChem BioAssay (EPA / NIEHS).

The AC50 is the concentration at which the activity in the assay is half-maximal.

Where “and” joins values, the source holds several entries; their conditions need not be identical. Equal entries are not always repeated. Results filed as inconclusive are left out. The source holds several records for some structures; these can differ, active in one and inactive in another. Calls of active or inactive are those of the source. The calls were made as follows: active = hit-call score of the fitted dose curve at least 0.9, where 1 is the maximum; inconclusive = response in the unintended direction; inactive = score below 0.9.

zebrafish Estrogen Receptor (ER1), esr1 (gene 259252), sequence (P57717 whole entry, looked up): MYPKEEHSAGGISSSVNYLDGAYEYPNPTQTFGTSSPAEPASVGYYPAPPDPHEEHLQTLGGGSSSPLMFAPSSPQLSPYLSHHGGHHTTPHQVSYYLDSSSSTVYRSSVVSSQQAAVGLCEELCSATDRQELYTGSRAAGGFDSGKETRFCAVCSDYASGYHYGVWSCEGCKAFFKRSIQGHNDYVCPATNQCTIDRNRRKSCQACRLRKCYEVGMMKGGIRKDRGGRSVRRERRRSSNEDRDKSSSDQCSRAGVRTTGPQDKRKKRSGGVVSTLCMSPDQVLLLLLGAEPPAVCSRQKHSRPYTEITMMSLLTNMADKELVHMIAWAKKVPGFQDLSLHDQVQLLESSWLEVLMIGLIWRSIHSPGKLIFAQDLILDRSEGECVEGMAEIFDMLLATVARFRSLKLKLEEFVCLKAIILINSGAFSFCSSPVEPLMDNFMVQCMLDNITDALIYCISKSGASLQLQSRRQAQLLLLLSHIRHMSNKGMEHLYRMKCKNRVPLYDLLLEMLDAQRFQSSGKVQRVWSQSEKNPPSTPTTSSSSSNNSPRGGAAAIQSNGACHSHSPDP

The target in the assay is zebrafish Estrogen Receptor (ER1), esr1 (gene 259252) (UniProt P57717). Nature of the assay: ATG_zfER1_XSP2: Attagene TRANS-FACTORIAL Multi-Species (XSP2) HepG2 Assay for zebrafish Estrogen Receptor (ER1) (AID 2283816). Here is the method:
ATG_XSP2_multi-species_TRANS is a cell-based, multiplexed assay created by modifying the existing Attagene TRANS-FACTORIAL system to include a panel of nuclear receptors from some or all the following species: human (Homo sapiens), mouse (Mus musculus), frog (Xenopus laevis), zebrafish (Danio rerio), chicken (Gallus gallus), and turtle (Chrysemys picta). The ECOTOX-FACTORIAL format uses HepG2, a human liver cell line, with measurements taken at 24 hours after chemical dosing in a 24-well plate. Xsp2 included 3 nM 6-alpha-fluorotestosterone and 1.5 nM norgestrel to stimulate the androgen receptor.ATG_zfER1_XSP2 is one of 29 assay components measured or calculated from the ATG_XSP2_multi-species_TRANS assay. It is designed to make measurements of mRNA induction, a form of inducible reporter, as detected with fluorescence intensity signals by Reverse transcription polymerase chain reaction (RT-PCR) and Capillary electrophoresis technology.The assay endpoint ATG_zfER1_XSP2 was analyzed in the positive analysis fitting direction relative to DMSO as the negative control and baseline of activity. Using a type of inducible reporter, measures of mRNA for gain-of-signal activity can be used to understand the reporter gene at the transcription factor-level as they relate to the gene ER. Furthermore, this assay endpoint can be referred to as a primary readout, because this assay has produced multiple assay endpoints where this one serves a reporter gene function. To generalize the intended target to other relatable targets, this assay endpoint is annotated to the nuclear receptor intended target family, where the subfamily is steroidal.
Human liver HepG2 cells are transiently transfected with multiple reporter transcription units (MRTUs) in 6-well plates using FuGene 6 reagent (Roche; 3 ml FuGene/1 mg DNA). The MRTU constructs are regulated by a cis-regulating element (promoter). […] A major difference between the CIS and TRANS system is that in CIS activities of endogenous TFs are measured, whereas the TRANS assay evaluates changes in activities of exogenous, chimeric NR-Gal4 proteins. […] At the end of 24 hour incubation, total RNA was isolated using TriZol reagent (Invitrogen). The isolated RNA is then reverse-transcribed using oligo(dT) primer and Mo-MLV reverse transcriptase (Invitrogen) with DNAse I (Ambion) treatment for 30 min. The one-tenth of the produced cDNA was amplified by PCR using Taq DNA polymerase (Invitrogen) and two reporter sequence-specific primers. The PCR products were fluorescently labeled by primer extension with 6-arboxyfluorescein (6-FAM) 5'-labeled reporter sequence-specific primer (2 min at 95 C, 20 s at 68 C and 10 min at 72 C) and these products were digested with 5U of HpaI (New England Biolabs) for 2h at 37 C. The fragments were purified using Qiaquick PCR columns (Qiagen), analyzed on an ABI 3130xL genetic analyzer (Applied Biosystems) with peak positions identified by using a set of X-rhodamine (ROX)-labeled MapMarker1000 molecular weight standards (BioVentures). The raw capillary electrophoresis data was processed using Attagraph software (Attagene).
In the case of `c1cc2ccc3cccc4ccc(c1)c2c34`, the result was inactive.

Take `C[C@]12CCC(=O)C=C1CC[C@@H]1[C@@H]2CC[C@@]2(C)[C@H]1CC[C@]2(C)O`: the half-maximal activity concentration (AC50) was 51.6 nM (active).

Turning to `Oc1ccc(C(c2ccc(O)cc2)(C(F)(F)F)C(F)(F)F)cc1`, the half-maximal activity concentration (AC50) is 336 nM (active) and the compound was called inactive.

Regarding `Clc1ccc(C(c2ccccc2Cl)C(Cl)(Cl)Cl)cc1` (centres undefined), the result was inactive.

Regarding `CC(c1ccc(O)cc1)(c1ccc(O)cc1)c1ccc(O)cc1`, the call was inactive.

As for `C[C@]12CCC(=O)C=C1CC[C@@H]1[C@@H]2CC[C@]2(C)C(=O)CC[C@@H]12`, the AC50 is 3130 nM (active) and the compound was classed as inactive.

On to `CCOC(=O)C(O)(c1ccc(Cl)cc1)c1ccc(Cl)cc1`, for which the compound was classed as inactive.

As for `ClC(Cl)=C(c1ccc(Cl)cc1)c1ccc(Cl)cc1`, the outcome was inactive.

For `CC(C)(c1ccccc1)c1ccc(O)cc1`, the AC50 was 6400 nM (active).

For `Cc1cc(-c2ccc(N)c(C)c2)ccc1N`, the concentration at half-maximal activity (AC50) was 65.7 µM (active) and 100 µM (active) and 81.1 µM (active).

With `CCC(=O)O[C@H]1CC[C@H]2[C@@H]3CCC4=CC(=O)CC[C@]4(C)[C@H]3CC[C@]12C`, the call was inactive.

With `CC(C)(O)C(=O)Nc1ccc([N+](=O)[O-])c(C(F)(F)F)c1`, the call was inactive.
